Test results taken from PubChem BioAssay (NCATS).
Records with an inconclusive call do not appear. The source made the active and inactive calls. Calls follow the shape of the dose curve; as a rule, active = well fitted inhibition curve with a large enough effect; inconclusive = small, poorly fitted or top-dose-only effect; inactive = flat fitted curve, though single readings scatter.

Experiments:
Experiment in all cases: Cytotoxic Profiling of Annotated Libraries Using Quantitative High-Throughput Screening (AID 1296008); also: nearly all actives have a fitted effect of over 60% in size
Settings in all cases: Five cell lines viability, CellTiter-Glo ATP luminescence, 48-72 h; max response: active compounds read low
[1] = test system: CRL-7250
In short: (§1)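 Cells exposed to compounds for 48 or 72 hr at 37 degrees Celsius. Viability read as ATP-coupled luminescence with CellTiter-Glo after 10 min at room temperature.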

[2] = test system: HEK293
In short: as §1

[3] = test system: HaCat
In short: as §1

[4] = test system: KB-3-1
In short: as §1

[5] = test system: NIH3T3
In short: as §1

Measured: max response
% is scaled to controls: 0 for no effect and ±100 for the full control effect.

COc1cc(/C=C/c2cc(O)cc(O[C@@H]3O[C@H](CO)[C@@H](O)[C@H](O)[C@H]3O)c2)ccc1O
inactive: [1] 2.61% | [2] | [3] | [4] 4.08% | [5]

C=C1CC23CCC4[C@@](C)(CCC[C@@]4(C)C(=O)O)C2CCC1C3 (stereo not given in full)
inactive: [1] -2.77% | [2] | [3] -11.3% | [4] 2.07% | [5] 3.55%

Cc1cc(C)cc(NC(=O)Cc2ccc(OC(C)(C)C(=O)O)cc2)c1
inactive: [1] 0.247% | [2] | [3] | [4] | [5] -1.99%

C=CC(C)(C)C1(CC2NC(=O)C3CCCN3C2=O)C(=O)Nc2cc3c(cc21)C=CC(C)(C)O3 (stereo not given)
inactive: [1] -5.49% | [2] | [3] -0.592% | [4] 2.09% | [5]

Cc1ccc2c(c1)C=Cc1cc(C)ccc1C2c1cn(Cc2ccc(C(=O)Nc3nn[nH]n3)o2)c(=O)[nH]c1=S
inactive: [1] | [2] | [3] -1.86% | [4] | [5] -7.39%

C/C=C/C1=CC2=CC(=O)C(C)(O)C(OC(=O)c3c(C)cc(O)cc3O)C2CO1 (stereo not given)
inactive: [1] 1.95% | [2] | [3] | [4] 2.68% | [5]

COc1cc(C(C)=O)ccc1O[C@@H]1O[C@H](CO[C@@H]2O[C@@H](C)[C@H](O)[C@@H](O)[C@H]2O)[C@@H](O)[C@H](O)[C@H]1O
inactive: [1] -2.17% | [2] | [3] | [4] | [5]

CC1[C@@H](O)[C@@H](O)C2[C@]3(C)C(C[C@H]4OC(=O)[C@H](O)[C@]1(O)[C@@]24C)C(C)(O)C[C@H](O)[C@H]3O (stereo not given in full)
inactive: [1] | [2] | [3] | [4] 4.32% | [5]
